Screening results as filed in PubChem.
Shown is part of a subset that was picked to be rich in hits.
VHR inh color = blocks the human dual specificity phosphatase VHR1 | recombinant VHR phosphatase, colorimetric substrate read-out | inhibition, % at 20 µM | actives 0.7% (n = 50,000) | AID 1992; in the data active means inhibition above about 60%
Target sequence (P51452 whole entry, looked up): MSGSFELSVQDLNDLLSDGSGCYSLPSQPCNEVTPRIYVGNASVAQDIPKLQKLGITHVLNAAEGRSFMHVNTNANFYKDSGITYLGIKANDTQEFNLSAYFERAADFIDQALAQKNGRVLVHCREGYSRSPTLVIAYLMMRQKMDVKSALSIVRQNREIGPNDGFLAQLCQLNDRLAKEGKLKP
The depositor's hits bear a star.

SMILES	VHR inh color
CCOc1ccc(C2Nc3ccccc3NC3=C2C(=O)CC(c2ccc(OC)cc2)C3)cc1 (centres undefined)	-5
O=C1NC(=O)N(c2ccc(Cl)cc2)C(=O)/C1=C/c1ccccc1	-29
COc1c(Br)cc2c(cc(C)n2C)c1O	12
COc1ccc(C2CC(=O)C3=C(C2)Nc2ccccc2NC3c2ccc(SC)cc2)cc1OC (centres undefined)	43
C=CCN1C(=O)/C(=C\c2ccc(-c3cc([N+](=O)[O-])ccc3C)o2)C(=O)NC1=S	74*
COc1ccc(N2Cc3ccc(C(=O)NN)cc3C2)cc1	94*
CC(C)CCn1c(COc2ccccc2)nc2ccccc21	2
COc1cccc(OCCOc2ccc(/C=N/n3cnnc3)cc2)c1	110*
C[n+]1cccc(C(O)P(=O)(c2ccccc2)c2ccccc2)c1 (centres undefined)	-5
O=C1NN(c2ccccc2)C(=O)/C1=C\C=C\c1ccccc1	-68
CC(C)=C1C(=O)NN(c2ccccc2)C1=O	83*
O=C1C(Cl)=C(Nc2ccc(Nc3ccccc3)cc2)C(=O)c2ccccc21	-2
Cc1cccc(N2C(=O)NC(=O)/C(=C\c3ccc(-c4ccccc4C(=O)O)o3)C2=O)c1	-4
Nc1cccc(C2=Nc3cccc4cccc(c34)N2)c1	85*
Cc1ccccc1NC(=O)C(=O)NNC(=O)COc1ccc(Cl)cc1	-23
COc1cc(C2CC(=O)Nc3c2ccc2ccccc32)cc(Br)c1OC (centres undefined)	103*
Cc1ccc(C)c(NC(=O)C2C3C4CCC(C4)C23)c1 (centres undefined)	1
CCC1CCc2c(sc(N)c2C#N)C1 (centres undefined)	-16
c1ccc(NCc2ccc3c(c2)OCO3)cc1	7
CN1CCN(NC(=O)c2ccc(C(C)(C)C)cc2)CC1	-20
N/C(=N\OC(=O)c1ccco1)c1ccc([N+](=O)[O-])cc1	1
CCn1c(O)c(N=NC(=O)c2ccccc2Cl)c2ccccc21	-10
CC(C)(C)C1=CC2(C=C(C(C)(C)C)C1=O)Nc1cccc3cccc(c13)N2	2
O=C1NC(=O)N(c2ccc(F)cc2)C(=O)/C1=C/c1cc(Cl)c(O)c(Cl)c1	106
CCOC(=O)c1c(NC(=O)c2ccc(Cl)c(Cl)c2)sc(C(=O)Nc2ccccc2F)c1C	-12
SMILES	VHR inh color
COc1ccc(C2CC(=O)C3=C(C2)Nc2ccccc2NC3c2ccc3ccccc3c2)cc1 (centres undefined)	11
CC(C)COc1ccc(C(=O)Nc2ccc3oc(-c4cccnc4)nc3c2)cc1	-17
Cc1c(Cl)cccc1N=C1NC(=O)/C(=C/c2ccc(-c3ccccc3C(=O)O)o2)S1	86*
COc1cccc(CN2CCN(Cc3ccccn3)CC2)c1	10
COc1ccc(C2CC(=O)C3=C(C2)Nc2ccccc2NC3c2ccc(F)c(Br)c2)cc1 (centres undefined)	116*
CCCCC(=O)Nc1ccc(C(=O)OCCC)cc1	107*
COc1cc(C2/C(=C(\O)c3ccc(C)cc3)C(=O)C(=O)N2CCCC(=O)O)ccc1O (centres undefined)	-14
COCCOC(=O)C1=C(C)NC(=O)CC1c1c(F)cccc1Cl (centres undefined)	-11
O=C(NNc1nc(-c2ccccc2)c2cc(Br)ccc2n1)c1ccccc1	-5
Cc1nc2cc(-c3cccc(F)c3)nn2c(C)c1Cl	-12
CCOC(=O)c1c(C)sc(Sc2ccc(Br)cc2[N+](=O)[O-])c1OC	8
CN1CCN(CCOCCOc2ccccc2)CC1	-4
COC(=O)C1=C(C)NC(=O)NC1c1cccc(I)c1 (centres undefined)	-6
O=C1C2C(C(=O)N1c1ccc(Br)cc1)N1CCCN1C2c1cccc([N+](=O)[O-])c1 (centres undefined)	9
Cc1cccc(NC(=O)C2C3C=CC(C4CC34)C2C(=O)O)c1C (centres undefined)	100*
CCC(=O)N1c2ccccc2NC2=C(C(=O)CC(c3ccccc3)C2)C1c1ccc([N+](=O)[O-])cc1 (centres undefined)	10
CCN(CC)CCCNC(=O)c1ccc(OC)cc1OC	70
COc1ccc(Br)cc1/C=C/C(=O)Nc1cccc(-c2nc3ncccc3o2)c1C	4
O=C(NN1C(=O)/C(=C/c2cccc(F)c2)SC1=S)c1ccncc1	-2
O=C1NC(=O)N(c2ccc(Cl)cc2)C(=O)/C1=C/c1ccc(Br)o1	14
COc1cccc(/C=C2/C(=O)NC(=O)N(c3ccc(Br)cc3)C2=O)c1O	-16
COc1cc(/C=C2/C(=O)NC(=O)N(c3ccc(C(C)C)cc3)C2=O)cc(OC)c1O	27
Cc1cc2c(cc1C)CN(c1cccc(C(=O)NN)c1)C2	49
CSc1ccc(C2NC(=O)CCC2[N+](=O)[O-])cc1 (centres undefined)	100*
O=C(O)CSc1nc2ccc(N3C(=O)C4CCCCC4C3=O)cc2s1 (centres undefined)	2
